According to the supplement of paper PMC3334620:
In all, about 33,000 sequences were measured (“E-score (-0.5 to 0.5)”: median about -0.056, highest 2% from about 0.38 on). The sample holds the highest values, similar sequences and a random draw of the others, so the mix is not that of the screen.

target: Stb4 (UniProt P50104); assay: PBM E-score (8-mer binding enrichment) (E-score (-0.5 to 0.5)); higher = stronger / more preferred TF binding; conditions: protein concentration: 200 nM; construct: GST-DNA-binding domain
Chain of UniProt P50104 (P50104 whole entry, the tested form may be a part): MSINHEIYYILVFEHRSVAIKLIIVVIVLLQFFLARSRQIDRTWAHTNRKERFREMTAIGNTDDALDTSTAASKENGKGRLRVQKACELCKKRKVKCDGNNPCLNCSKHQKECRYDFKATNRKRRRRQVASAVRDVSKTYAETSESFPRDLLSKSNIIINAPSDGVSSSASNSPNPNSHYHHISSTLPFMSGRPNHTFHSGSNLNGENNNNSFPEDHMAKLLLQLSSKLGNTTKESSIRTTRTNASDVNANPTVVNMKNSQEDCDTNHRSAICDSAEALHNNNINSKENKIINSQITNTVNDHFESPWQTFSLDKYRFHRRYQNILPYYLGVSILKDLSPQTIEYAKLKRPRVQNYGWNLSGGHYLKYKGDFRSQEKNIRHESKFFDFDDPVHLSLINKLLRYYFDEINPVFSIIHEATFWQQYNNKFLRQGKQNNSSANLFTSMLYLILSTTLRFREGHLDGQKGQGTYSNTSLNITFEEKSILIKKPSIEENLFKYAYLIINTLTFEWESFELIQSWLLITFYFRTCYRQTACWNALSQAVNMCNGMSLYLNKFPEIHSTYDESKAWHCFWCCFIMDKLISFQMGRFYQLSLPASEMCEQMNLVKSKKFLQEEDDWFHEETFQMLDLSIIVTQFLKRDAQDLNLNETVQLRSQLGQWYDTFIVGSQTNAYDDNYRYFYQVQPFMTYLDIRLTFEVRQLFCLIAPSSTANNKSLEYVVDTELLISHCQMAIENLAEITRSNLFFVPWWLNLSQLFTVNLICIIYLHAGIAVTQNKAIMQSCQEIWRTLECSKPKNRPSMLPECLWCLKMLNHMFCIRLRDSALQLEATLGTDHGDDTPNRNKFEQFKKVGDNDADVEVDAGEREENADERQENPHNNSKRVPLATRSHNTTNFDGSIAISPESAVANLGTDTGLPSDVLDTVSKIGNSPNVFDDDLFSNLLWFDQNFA
Procedure, shortened: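 Universal all-10-mer Agilent arrays, fresh or stripped once, were converted to double-stranded form by primer extension. GST-tagged yeast transcription factors from PURExpress in vitro transcription/translation, full-length or DNA-binding domain only, were applied at about 100-200 nM and detected with fluorescent anti-GST. After masliner normalisation, the Universal PBM Analysis Suite scored each ungapped eight-base word together with its reverse complement by E-score.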

Sequence	PBM E-score
GATGCGAC	0.0109
TCGGTTAA	0.44
AGTCTAAC	-0.163
CTCGGAAG	0.48
CGAGCTAC	0.0965
GTCCGAAC	0.335
GAAGAGGC	-0.016
ACGAGATA	-0.184
ACCTCGGA	0.463
ATCTGCAT	-0.071
ACCGGACA	0.128
AGGCGGAA	0.278
ATCCTCTG	-0.208
ACCGAGGA	0.323
ATTCGCAG	-0.152
CTGCCTAA	-0.169
AACACCCG	0.4
AACAGTAG	-0.0759
ACAGATTG	-0.0283
CGTTTATA	-0.0024
CGTCTGCA	-0.122
GCCGGACC	0.196
GCGCGGAA	0.338
CCTAACAA	-0.248
TCATCGGA	0.403
ACTCCGGC	0.281

Sequence	PBM E-score
GATGCCGC	0.0124
CTATTGCA	-0.0693
AGAGACCC	-0.0488
AAACCATA	-0.0199
AAGTTCGG	0.421
AAAAGATT	-0.0765
GTCGGCGA	0.126
ATATCCGA	0.482
CAAGCGAG	0.0404
CCTTTTCC	0.0594
ACCGCTTG	-0.0825
CGGAAACA	0.427
GTATTATA	0.0782
ACATCCAG	-0.261
ATAACCGA	0.388
CCGGGTAC	0.375
ATGCTCGG	0.404
GCCCCGAA	0.31
AGGAAAGA	-0.174
TCGAGCCA	-0.204
GCGACCCA	-0.00585
AGTTCCTG	-0.14
CGATGATA	0.122
CCTCCCGA	0.387
CGGTCGTA	0.128
ACCGAACC	0.336

Sequence	PBM E-score
AAAGGAGT	0.0609
AAATCGGA	0.399
GCTCGGAC	0.391
AATGTGAT	-0.15
TCGGAAAA	0.451
CTCTACTC	-0.106
CAGGCGGC	0.067
AGGATCCT	-0.218
TGAGCTAA	-0.15
TGGATAAA	0.027
GGTTGGAA	0.12
ACACGGAA	0.338
CAGGGGCG	-0.182
CAGCCGAC	0.311
ATAGCCGG	0.353
GCGCCGAA	0.388
GCTTTCAC	-0.148
CCGAAAAA	0.434
GAACCACC	0.218
ACTCGGAT	0.467
CCACTGCA	-0.135
CGGGCCCA	0.11
CTCTCAGC	-0.362
TAGGAAGA	-0.21
CCCGTCGC	-0.00272
ACGATCAT	-0.174

Sequence	PBM E-score
AGACGGAC	-0.0259
CACCCAGG	-0.115
CGGAAATA	0.429
CGACTAGA	-0.0326
GCTTGAGA	-0.312
TTACCGAA	0.424
GTCCGAGA	0.378
CGGAATTA	0.401
TACCGGTA	0.149
AAAGCCGA	0.322
ACTTGCGC	-0.0787
ACCCTCGC	-0.131
AGATAAAC	0.00284
CTGCCGCA	0.0287
CGGATACG	0.409
GCTCATCC	0.127
GGGGTTAA	0.0779
CGGGATAG	0.191
GTCGCAGA	-0.195
ATTGGCTG	-0.167
TAGCCGAA	0.446
GCACGGCA	0.109
AGCTCCGG	0.301
ACGCCGAG	0.352
CTACTGAC	-0.0845
CAGAGGGC	-0.151

Sequence	PBM E-score
GTCCCGAC	0.376
TACGGAAA	0.322
CCAGTGCA	-0.303
GACCCTGC	0.1
AGTTAGAG	-0.174
CCATCACA	-0.197
AAGATCCG	0.41
AACTGTCC	0.0472
AGCGATAT	-0.172
CCCGAAGG	0.394
CATTCCGC	0.175
CTCGGCTC	0.422
ACACCGGG	0.213
CACCCCAC	0.0245
CGCACCAC	-0.0216
TACCCGGA	0.415
CACTGGCA	-0.23
GGACCCGA	0.386
CCGGCATC	0.28
CACGGAAG	0.36
ACGTTCCC	0.11
ATCTATCA	-0.0983
GATTATCA	0.0201
CACCTGAG	-0.337
AAAGGCGA	-0.0639
CGGTAGGA	0.136

Sequence	PBM E-score
ATCGGCAG	0.321
CACCGAAG	0.228
AAGGTAGG	-0.0211
ACCGGATC	0.353
AACCGATA	0.227
TAGTTTGA	-0.121
ATTACGCA	0.00056
CCACCTAC	-0.246
GAGTCGCA	-0.21
GCTAAGCA	-0.217
GGCTCGTA	-0.0188
AAACTGTG	-0.12
CATCGGGC	0.181
ATTCGGGG	0.34
AACCTCGG	0.452
GCGGGGGA	0.0109
ACTACCCC	-0.0517
CCCGGGTA	0.407
CCTACCCA	-0.208
CCGCCGAA	0.4
ACTCGGCG	0.326
AAGTGCAG	-0.212
TCACGGCA	0.114
CGGGTAAA	0.424
GATCCTTA	-0.0996
ACGAGAGC	-0.151

Sequence	PBM E-score
ACCGGCAA	0.229
TAGGATCA	-0.0704
CCATCCGG	0.332
CGCCGAAC	0.366
ACAGGCAT	-0.242
ATTATCCG	0.475
GCCCGAAA	0.276
CGCTCGCC	-0.0544
CATCCGGG	0.397
AGCGAAAT	0.0212
AACTTCTC	0.0267
CACCGGAA	0.412
ATTCAACC	0.00448
AAGGCGGG	-0.0393
GAACCCGA	0.338
TAATCCGA	0.39
CCGGTTAA	0.334
GAAACGTC	0.0218
ATACGAAT	-0.0803
ACCTTCCC	0.0875
CAGGAGCA	-0.163
AGGTTGCG	-0.269
CCCTAAGG	-0.232
CAATTGGA	-0.112
AACGGACA	0.0833
ACTCCCGC	0.234

Sequence	PBM E-score
CTATCCCA	-0.135
ACTGGTAG	-0.226
CCGAGAAG	0.386
AGATCCGC	0.291
AGCCGCGG	0.315
AGGATGGA	0.0445
CGGAGGAG	0.209
GCTCGTAC	-0.0377
ATCCGAGC	0.478
CGGAAAAG	0.373
CTCGGGCA	0.325
GCCACGCC	-0.282
CGGATCAA	0.401
CCGAGTAC	0.383
ATCGGAGG	0.199
AGTCCGAC	0.11
TTCGAGAA	-0.207
CTCTCGCA	-0.148
AGCTTCGG	0.395
ATTGCCGC	0.121
